Records with an inconclusive call do not appear. Values without a mark were called inactive. Active and inactive are the calls of the source. Calls follow the shape of the dose curve; as a rule, active = well fitted activation curve with a large enough effect in the repeat runs; inconclusive = weak or mixed curves; inactive = flat fitted curve, though single readings scatter.
Test: A CellTox Green Cytotoxicity Assay to monitor cytotoxicity in HepG2 cells - 8 hour (AID 1224890); also: nearly all actives have a fitted effect of over 45% in size
Conditions: CellTox Green fluorescence; series mostly up to 76.8 µM; cytotoxicity increase: at the top concentration
Source text: National Center for Advancing Translational Sciences [NCATS]
NIH Chemical Genomics Center [NCGC]
U.S. Environmental Protection Agency [EPA]
National Institutes of Environmental Health Sciences [NIEHS]
National Toxicology Program [NTP]
Cell-based models are critical for drug discovery. Determining the natural cytotoxic effects resulting from test compounds is an essential research activity. A CellTox Green Cytotoxicity Assay to monitor cytotoxicity in real time of continues cell culture during 40 hours of the compound treatment was used to screen Tox21 10K library compounds in HepG2 cells. CellTox Green Cytotoxicity Assay is a nonlytic, homogeneous, biofluorescent method to measure cytotoxicity in cell culture after experimental manipulation. The assay system uses a proprietary asymmetric cyanine dye that is excluded from viable cells but preferentially stains the dead cell's DNA. […] Viable cells produce no appreciable increases in fluorescence. Therefore, the fluorescence signal produced by the binding interaction with dead cell DNA is proportional to cytotoxicity.
The mixture of HepG2 cell suspension and reagents were dispensed at 600cells/6 ul/well in 1536-well tissue culture treated black solid bottom plates using a Multidrop dispenser. After the assay plates were incubated at a 37 C/5% CO2 incubator for 5 hours, 23 nL of compounds dissolved in DMSO, positive and negative controls was transferred to the assay plate by a pintool work station. The plates were incubated at 37 C for 40 hours. The fluorescence intensity were measured at 0h, 8h, 16h, 24h, 32h and 40h time points using ViewLux plate reader during compound treatment.
% is scaled to controls: 0 for no effect and ±100 for the full control effect; potency is read from the fitted curve at half-maximal effect.

In order of rising “cytotoxicity increase” value:
1. CN1[C@@H]2CC[C@H]1CC(O)C2 (stereo not given in full)  -15.7%
2. Cc1c([N+](=O)[O-])cc2c(c1[N+](=O)[O-])C(C)(C)CC2(C)C  -13.9%
3. CN(C)CCc1c[nH]c2ccccc12  -12.4%
4. O.O.O.O=C([O-])[C@H]([O-])[C@@H]([O-])C(=O)[O-].O=C([O-])[C@H]([O-])[C@@H]([O-])C(=O)[O-].[K+].[K+].[Sb+3].[Sb+3]  -11%
5. CC(Cc1ccc2c(c1)OCO2)NO (stereo not given)  -10.3%
6. Cc1c([N+](=O)[O-])c(C)c([N+](=O)[O-])c(C(C)(C)C)c1[N+](=O)[O-]  -10.2%
7. COP(=S)(NC(C)C)Oc1ccc(C)cc1[N+](=O)[O-] (stereo not given)  -8.75%
8. CCOP(=O)(OCC)Oc1cc(C)nc(C(C)C)n1  -7.42%
9. COCCC#N  -7.18%
10. [O-][Cl+3]([O-])([O-])O  -6.53%
11. CC(Cl)CCl (stereo not given)  -5.67%
12. CN(C)c1ccc(N)cc1  -4.99%
13. Nc1cc(Cl)ccc1Cl  -1.47%
14. COC(=O)C(C)N(C(=O)c1ccco1)c1c(C)cccc1C (stereo not given)  -1.45%
15. CCC[CH2][Sn]([CH2]CCC)([O]C(C)=O)[O]C(C)=O  -0.719%
16. C=CC(=C)C  -0.559%
17. Oc1cc(Cl)cc(Cl)c1  -0.1%
18. O=[N+]([O-])c1cccc2cccc([N+](=O)[O-])c12  0.0707%
19. Clc1ccc(C2(Cn3cncn3)OCCO2)c(Cl)c1  0.0734%
20. CCCCc1ccccc1  0.236%
21. NC(=O)C(Cl)Cl  0.395%
22. CNC(=O)/C=C(\C)OP(=O)(OC)OC  1.51%
23. O=[N+]([O-])c1ccccc1-c1ccccc1  2.68%
24. CCNc1nc(NC(C)C(C)C)nc(SC)n1 (stereo not given)  2.73%
25. O=C(O)[C@H](O)[C@@H](O)C(=O)O  4.02%
26. CCCN  6.14%
27. S=C=Nc1ccccc1  6.3%
28. CC(C)(C)c1ccc(OP(=O)(Oc2ccccc2)Oc2ccccc2)cc1  7.15%
29. CC(=O)[O-].CC(=O)[O-].O.O.O.[Pb+2]  9.21%

With Clc1ccc(C(Cl)(Cl)Cl)cc1Cl the Potency was 47.9 µM (active).
With CCN(CC)C(=S)S the Potency was “inactive”.
With [F][Sn]([c]1ccccc1)([c]1ccccc1)[c]1ccccc1 the Potency was 2.45 µM (active).
With CC(=O)[O][Pb]([c]1ccccc1)([c]1ccccc1)[c]1ccccc1 the Potency was 3.89 µM (active).
With C=CC(=O)[O][Sn]([CH2]CCC)([CH2]CCC)[CH2]CCC the Potency was 0.977 µM (active).

In order of falling “cytotoxicity increase” value:
1. O=C1C[C@@H]2OCC=C3CN4CC[C@]56c7ccccc7N1[C@H]5[C@H]2[C@H]3C[C@H]46  10.8% [at 35.3 µM]
2. CN1C2CCC(C)(C)C1CC(OC(=O)C(O)(c1cccs1)c1cccs1)C2 (stereo not given)  4.02% [at 35.3 µM]
3. C[N+]1(C)[C@@H]2CC[C@H]1CC(OC(=O)C(CO)c1ccccc1)C2 (stereo not given in full)  -0.339% [at 35.3 µM]
4. COc1c2c(cc3c1OCO3)CCN(C)C2  -1.57% [at 35.3 µM]
5. CCCCC/C=C\C/C=C\C/C=C\C/C=C\CCCC(=O)NCC(=O)O  -2.07% [at 35.3 µM]
6. C[C@@H]1CC2=CC(=O)CC[C@@H]2[C@H]2CC[C@@]3(C)[C@@H](CC[C@]3(C)O)[C@@H]21  -2.49% [at 35.3 µM]

From PubChem BioAssay (Tox21)
